# Screening results from PubChem BioAssay.
# A selection: hits, their analogues and other compounds. The true share with any hit is near 3.6%.
# BoNT A protease – inhibitors of Botulinum neurotoxin A light chain protease. multiplex microsphere protease substrate cleavage, flow cytometry. inhibition, % at 10 µM. 0.17% of 360,000 active; note: plate controls were buffer without enzyme for full effect and enzyme alone for no effect
# BoNT F protease – blocks Botulinum neurotoxin F light chain protease; inhibition, % at 10 µM; Multiplex microsphere protease cleavage assay, flow cytometry; 0.22% of 360,000 active; in the data active = inhibition above about 35%, passing the limit was not always enough; inconclusive = no clear call, values can overlap the other calls; note: plate controls were buffer without enzyme for full effect and enzyme alone for no effect
# MazF activator – activators of E. coli MazEF toxin-antitoxin RNase. P0AE70. FAM/BHQ RNA-DNA oligo cleavage fluorescence, 5 h. activation, % at 20 µM. 0.32% of 350,000 active. AID 504720; in the data active = activation above about 50%
# Autofluor counter – compound fluorescence in toxin protease inhibitor counterscreen; compound autofluorescence counterscreen, microsphere flow cytometry; stronger effect = higher value; fluorescence intensity (concentration not given with the values); 3.1% of 360,000 active; in the data active = fluorescence intensity above about 16000; inconclusive = no clear call, values can overlap the other calls
# Anthrax LF inh2 – blocks Bacillus anthracis lethal factor protease. multiplex microsphere protease cleavage assay, LF. AID 588501. P15917. inhibition, % at 10 µM. 0.12% of 360,000 active; note: plate controls were buffer without enzyme for full effect and enzyme alone for no effect
# Active calls of the source: *; i = inactive; ? = inconclusive; . = no result shown. Cut-off read from the data, not from the text of the source, unless noted: active = inhibition above about 30%; inconclusive = no clear call, values can overlap the other calls; inactive = below that.
SMILES,BoNT A protease,BoNT F protease,MazF activator,Autofluor counter,Anthrax LF inh2
Cc1c(C(=O)N(C)C2CC(C)(C)NC(C)(C)C2)oc2c(F)cccc12,3,1,3,5964,1
CCCC(=O)Nc1ccc(OCC(=O)OC)cc1,0,-30,3,3063,-1
COc1ccc(-c2nn3c(-c4ccccn4)nnc3s2)cc1OC,?,2,4,19421*,1
COc1cc2nc(SCC(=O)NCc3ccco3)n(Cc3ccc(Cl)cc3)c(=O)c2cc1OC,?,-2,-12,23649*,-2
Nc1cc(C(=O)OCC(=O)N2CCC(Cc3ccccc3)CC2)ccc1Cl,0,-4,-3,4071,3
CCc1nc2ccc(C(=O)N3CCN(c4ccccc4)CC3)cn2c1N(CCC(C)C)CCN(C)C,0,0,.,4010,0
COc1ccccc1NC(=O)NNC(=O)CCc1ccccc1,2,-1,0,5736,-3
CC(=O)N1CC2(CC(c3ccccc3F)=NO2)CN1c1ccc(Cl)cc1 (stereo not given),0,-8,2,3614,-4
COc1ccc(N2CCN(C(=O)CSc3nnc4c(C)cc5c(C)cc(C)cc5n34)CC2)cc1,1,-7,-3,6079,0
Cc1ccc(S(=O)(=O)N2C[C@H]3C(=O)C[C@@H](c4ccccc4C)N(S(=O)(=O)c4ccc(C)cc4)[C@H]3C[C@H]2c2ccccc2)cc1,0,-5,.,4899,0
CCN(CC)CCn1c(=S)[nH]c2cc3c(cc2c1=O)OCO3,?,-2,2,23550*,-1
COCc1nnc(NC(C)=O)s1,0,0,4,4792,8
COC(=O)C1CCN(C(=O)/C=C/c2ccc(OC)cc2)CC1,-21,i,4,?,35*
CCOC(=O)N1CCN(S(=O)(=O)c2c(C(=O)N3CCCCC3)c(C)n(C)c2C)CC1,-2,-3,12,4860,0
O=C1CC(N2CCOCC2)C(=O)N1Cc1ccc(N2CCCC2=O)cc1 (stereo not given),0,-1,4,5105,-6
CCCCn1c(SCC(N)=O)nnc1-c1ccco1,-1,-1,1,22326*,-1
O=c1[nH]c(SCC2CCCCO2)nc2ccccc12 (stereo not given),?,0,-4,21391*,0
Cc1cnc(C(=O)OCC(=O)NC23CC4CC(CC(C4)C2)C3)cn1,1,0,1,20090*,1
O=C(c1ccc(Cl)cc1)c1oc2ccccc2c1CS(=O)c1ccc(Cl)cc1 (stereo not given),?,1,5,22309*,-1
COc1ccc(-c2nnc(SCC(=O)Nc3ccc(C)cc3)n2C)cc1,0,-2,3,8101,0
COc1ccc2nc(C)cc(SCC(=O)N/N=C/c3cccc4ccccc34)c2c1,1,-2,55*,19063*,-1
CCOC(=O)c1ccc(NC(=O)CSCc2ccco2)cc1,?,-3,-6,16501*,0
COc1ccc(C(=O)Nc2ccc(NC(C)=O)cc2)cc1S(=O)(=O)N1CCCCC1C (stereo not given),-54,-59,2,?,-9
O=C1C(Cl)=C(Nc2ccc(F)cc2)C(=O)N1CCc1ccccc1,0,3,19,2737,4
CCn1c(CCNC(=O)c2ccc(OC)cc2)nnc1SCC(=O)Nc1ccccc1F,0,-6,-4,3233,-3
SMILES,BoNT A protease,BoNT F protease,MazF activator,Autofluor counter,Anthrax LF inh2
COCCNC(=O)C1(C)CCCN(Cc2cc(C(F)(F)F)ccc2Cl)C1 (stereo not given),0,-3,.,3575,-1
Cc1ccc(Cc2c(-c3cccc(Cl)c3)nc3cc(C)c(Br)c(C)n23)cc1,0,-9,.,5438,2
CC(C)OC(=O)CSc1nnc2c3ccccc3n(C)c2n1,0,-2,3,2622,0
CC(=O)Nc1cccc(OCC(O)Cn2cnc3ccccc32)c1 (stereo not given),?,-4,4,22621*,-1
CCN(C(=O)Cc1ccc(Br)cc1)C1CCCCC1,0,0,-5,2673,1
Nc1ccc2c(c1)C(O)c1cccc(C(=O)O)c1-2 (stereo not given),0,-5,5,3347,-4
CC(=NCCN1CCCCC1)c1c(O)n(Cc2ccccc2)c(=O)[nH]c1=O,-1,2,-13,23910*,2
CCc1ccc(-c2cc(C)no2)cc1S(=O)(=O)N1CCOc2ccc(C)cc21,1,1,-1,5027,2
CCN(CC)CCNC(=O)NC1CCCCC1,?,-4,6,22854*,0
CCOc1cc(C(c2c(C)[nH][nH]c2=O)c2c(C)[nH][nH]c2=O)cc(Br)c1OC,-4,1,5,3306,-13
Cn1c(SCC(N)=O)nnc1-c1cnccn1,-1,-5,1,4360,-4
Cn1cnc([N+](=O)[O-])c1Sc1ncccc1N,-1,-2,-9,22024*,-1
COCCCn1nnnc1SCC(=O)Nc1nc2ccccc2s1,1,5,-6,5033,-3
N#Cc1ccc(S(=O)(=O)N2CCN(C(=O)[C@@H]3CCCN3C(=O)c3cccs3)CC2)cc1,0,4,4,2800,-5
COc1ccc(-c2c(C#N)c(N)nc3c2CCCC3)cc1OC,0,1,0,16197*,-1
O=C(OCCN1C(=O)c2cccc3c(N4CCOCC4)ccc(c23)C1=O)c1ccccc1Cl,37*,8,-728,3728,15
Cc1scc(C(=O)N2CCN(S(C)(=O)=O)CC2)c1-c1ccccc1,?,-1,1,24362*,1
COc1ccc(-c2cc(C(=O)N3CCCc4ccccc43)no2)cc1,?,2,-7,22780*,-1
COc1ccc(-n2c(C)nc3sc4c(c3c2=O)CCC4)cc1,0,-2,14,4964,-1
CC(=O)Nc1ccc(S(=O)(=O)N(c2cccnc2)S(=O)(=O)c2ccc(NC(C)=O)cc2)cc1,-2,-6,2,23675*,-1
Cn1c(=O)c2c(ncn2CCO)n(C)c1=O,0,6,-2,6122,-4
Brc1cc2c(cc1C1Nc3ccccc3C3C=CCC31)OCO2 (stereo not given),0,0,4,2442,-1
Cc1cc(C(=O)Nc2sc3c(c2C#N)CCC(C)C3)cs1 (stereo not given),-2,-2,-10,17096*,-2
COC(=O)c1cc(S(=O)(=O)N(C)C2CCCCC2)c[nH]1,2,1,1,5488,-2
Cc1cc(C)cc(C(=O)N2CCCCCC2)c1,-1,2,8,23038*,-1
COCCNS(=O)(=O)c1ccc2c(c1)C(=O)c1cc(S(=O)(=O)NCCOC)ccc1-2,1,1,0,16158*,-3
Cc1cc(C)n2nc(C)c(-c3ccc(Cl)cc3)c2n1,-2,-22,8,3937,-21
COc1ccc(C(=O)COC(=O)CCN=C2NS(=O)(=O)c3ccccc32)cc1OC,0,0,-4,20801*,-2
O=C(COc1ccc(Cl)cc1Br)Nc1ccncc1,-4,?,-4,3891,-8
